In ChEMBL document CHEMBL1157539, “Thousands of chemical starting points for antimalarial lead identification” (Nature, 2010) one finds Inhibition data, which are given here for 38 compounds.

Broadly, the Inhibition is the drop in the measured response relative to a control, in per cent.

Structures are written as SMILES. “And” between values parts separate entries of the source, which are not always exact repeats. Equal entries are not always repeated.

The first test concerns Plasmodium falciparum. The test is described as follows: GSK_TCMDC: Inhibition of Plasmodium falciparum 3D7 in whole red blood cells, using parasite LDH activity as an index of growth. Test compounds present at 2uM. It counts as functional.
As to `COc1coc(C(=O)NC2CCN(CC3(c4ccc(Cl)cc4)CCC3)CC2)c1OC`, the Inhibition turned out to be 96%.

Regarding `O=C(/C=C/c1ccc(Cl)c(Cl)c1)N1CCC(CN2CCC(c3c(-c4ccccc4)[nH]c4ccccc34)CC2)CC1`, the Inhibition came out at 100%.

Regarding `COc1ccc(C=CC(=O)NC2CCC(CN3CCC(c4c[nH]c5ccccc45)CC3)CC2)cc1OC` (stereo unspecified), the Inhibition is listed as 100%.

Take `O=C(/C=C/c1ccc(Cl)cc1)NC1CCC(CN2CCC(c3c[nH]c4ccccc34)CC2)CC1` (stereo unspecified): the Inhibition is 99% and 100%.

`CC[C@H]1CN2CC[C@@H]1C[C@H]2[C@H](O)c1cc(N2CCC(N3CCCCC3)CC2)nc2ccc(OC)cc12` displayed an Inhibition of 99%.

On to `O=c1c2ccccc2nc(/C=C/c2ccc([N+](=O)[O-])cc2)n1-c1ccccn1`, for which the Inhibition is reported as 98%.

`CC(Cc1ccc(Oc2ccc(Cl)cc2)cc1)NCC(O)c1cccc(Cl)c1` (stereo unspecified) yielded an Inhibition of 99%.

Consider `CCOC(=O)c1c(C)n(C2CCCCCC2)c2cc(Br)c(O)cc12`, for which the Inhibition stood at 87%.

In turn, `CC(C)CNCc1cccc(-c2cccc(CN(C(=O)Nc3ccccc3)C3CCN(Cc4ccccc4)CC3)c2)c1.O=C(O)C(F)(F)F` displayed an Inhibition of 100%.

On to `COC(=O)c1ccc(CC(C)NCC(O)c2cccc(Cl)c2Cl)cc1.Cl` (stereo unspecified), for which the Inhibition was found to be 98%.

In turn, `CCCCCC(C)C(C)c1cc(O)c2c3c(c(=O)oc2c1)CN(Cc1ccccc1)CC3.Cl` (stereo unspecified) showed an Inhibition of 99%.

Take `Cc1c(C)c2c(c(C)c1O)CC[C@@](C)(C(=O)NC1CCC(CN3CCC(c4c[nH]c5ccccc45)CC3)CC1)O2` (stereo partly specified): the Inhibition worked out at 92%.

Take `CCCC(=O)c1c(O)c2ccccc2oc1=O`: the Inhibition is 93%.

The compound `O=C(/C=C/c1ccc2ccccc2c1)NC1CCC(CN2CCC(c3c[nH]c4ccccc34)CC2)CC1` (stereo unspecified) came in with an Inhibition of 100%.

`CCCCCCCc1cc(O)c2c(c1)OC(C)(C)c1ccncc1-2.Cl` yielded an Inhibition of 95%.

`Cc1csc(NC2=NCCN2)n1.Cl` gave an Inhibition of 99%.

The compound `CC(Cc1ccc(S(=O)(=O)N(C(C)C)C(C)C)cc1)NCC(O)c1cccc(C(F)(F)F)c1.Cl` (stereo unspecified) gave an Inhibition of 96%.

Take `CCCCCCC(C)(C)c1cc(O)c2c3c(c(=O)oc2c1)CCN(Cc1ccccc1)C3.Cl`: the Inhibition was found to be 100%.

`Cc1ccc(-n2nc(C)c3c2NC(=O)CSC3c2ccsc2)cc1` (stereo unspecified) gave an Inhibition of 97%.

Take `CN(C)CCc1c[nH]c2ccc(C(=O)Nc3ccc(-c4ccncc4)cc3)cc12.O=C(O)CCC(=O)O`: the Inhibition was 99%.

Take `COC(C(=O)OCCC1CCCN1C)(c1ccccc1)C1CCCCC1` (stereo unspecified): the Inhibition is listed as 100%.

In the case of `CC(NC(C)(C)C)C(O)c1ccc(Cl)c(C(F)(F)F)c1.Cl` (stereo unspecified), the Inhibition worked out at 97%.

`O=C(Nc1ccc(Oc2ccccc2)cc1)NC1CCC(CN2CCC(c3c[nH]c4ccccc34)CC2)CC1` (stereo unspecified) gave an Inhibition of 100%.

As for `O=C(/C=C/c1cccc(F)c1)NC1CCC(CN2CCC(c3c[nH]c4ccccc34)CC2)CC1` (stereo unspecified), the Inhibition was 99% and 98%.

`CC(C)CNCc1cccc(-c2ccc(CN(C(=O)NC3CCCCC3)C3CCN(Cc4ccccc4)CC3)cc2)c1.O=C(O)C(F)(F)F` had an Inhibition of 97%.

Compound `CNC(=O)c1ccc2[nH]cc(C3CCN(CC4CCC(NC(=O)/C=C/c5ccccc5Cl)CC4)CC3)c2c1` (stereo unspecified) registered an Inhibition of 100%.

Regarding `CCCc1c(C(=O)NC2CCC(CN3CCC(c4c[nH]c5ccccc45)CC3)CC2)cnn1-c1ccccc1` (stereo unspecified), the Inhibition was 92%.

Turning to `COC(=O)c1sccc1NC(=S)NC1CCC(CN2CCC(c3c[nH]c4ccccc34)CC2)CC1` (stereo unspecified), the Inhibition was 97% and 100%.

Turning to `CNCCN(C)C(=O)Oc1c(Cl)c(C)nc(C)c1-c1ccc(Oc2ccc(OC(F)(F)F)cc2)cc1.Cl`, the Inhibition is listed as 97%.

`O=C(NC1CCC(CN2CCC(c3c[nH]c4ccccc34)CC2)CC1)c1cc(-c2ccccc2)c(C(F)(F)F)s1` (stereo unspecified) came in with an Inhibition of 100%.

Turning to `CC(Cc1ccc(NC(=O)[C@@H](C)NCCc2cccc(Cl)c2)cc1)NCCc1cccc(Cl)c1.Cl` (stereo partly specified), the Inhibition is given as 99%.

Consider `Cc1cc(O)cc2c(C3CCN(CC4CCN(C(=O)/C=C/c5ccc(Cl)c(Cl)c5)CC4)CC3)c[nH]c12`, for which the Inhibition is reported as 100%.

The compound `Clc1ccc2nccc(N3CCC(CN4CCC(c5c[nH]c6ccccc56)CC4)CC3)c2c1.O=C(O)C(F)(F)F` had an Inhibition of 100%.

As to `C/C=C1/CN2CC[C@H]1C[C@H]2[C@H](O)c1ccnc2ccc(OC)cc12`, the Inhibition worked out at 99%.

`CCCCCC(C)C(C)c1cc(O)c2c(c1)OC1(C(C)C)CC(O)C(C)C2C1` (stereo unspecified) showed an Inhibition of 93%.

`CC(C)CNCc1ccc(-c2cccc(CN(C(=O)Nc3ccccc3)C3CCN(Cc4ccccc4)CC3)c2)cc1.O=C(O)C(F)(F)F`: the Inhibition is 100%.

Compound `O=C(/C=C/c1ccc(Cl)c(Cl)c1)NC1CCC(N2CCC(c3c[nH]c4ccccc34)CC2)CC1` (stereo unspecified) returned an Inhibition of 100%.

Consider `O=C(/C=C/c1ccc(Cl)c(Cl)c1)Nc1cccc(CN2CCC(c3c[nH]c4ccc(O)cc34)CC2)c1`, for which the Inhibition amounted to 100%.

The test system of a further test is Plasmodium falciparum. The test is described as follows: GSK_TCMDC: Inhibition of Plasmodium falciparum Dd2 in whole red blood cells, using parasite LDH activity as an index of growth. Test compounds present at 2uM. Type of test: functional.
In turn, `COc1coc(C(=O)NC2CCN(CC3(c4ccc(Cl)cc4)CCC3)CC2)c1OC` registered an Inhibition of 96%.

`O=C(/C=C/c1ccc(Cl)c(Cl)c1)N1CCC(CN2CCC(c3c(-c4ccccc4)[nH]c4ccccc34)CC2)CC1` yielded an Inhibition of 99%.

Regarding `COc1ccc(C=CC(=O)NC2CCC(CN3CCC(c4c[nH]c5ccccc45)CC3)CC2)cc1OC` (stereo unspecified), the Inhibition is 85% and 72%.

`O=C(/C=C/c1ccc(Cl)cc1)NC1CCC(CN2CCC(c3c[nH]c4ccccc34)CC2)CC1` (stereo unspecified): the Inhibition is 90% and 67%.

`CC[C@H]1CN2CC[C@@H]1C[C@H]2[C@H](O)c1cc(N2CCC(N3CCCCC3)CC2)nc2ccc(OC)cc12` displayed an Inhibition of 77%.

With `O=c1c2ccccc2nc(/C=C/c2ccc([N+](=O)[O-])cc2)n1-c1ccccn1`, the Inhibition was determined as 96%.

The compound `CC(Cc1ccc(Oc2ccc(Cl)cc2)cc1)NCC(O)c1cccc(Cl)c1` (stereo unspecified) displayed an Inhibition of 98%.

In the case of `CCOC(=O)c1c(C)n(C2CCCCCC2)c2cc(Br)c(O)cc12`, the Inhibition came out at 45%.

`CC(C)CNCc1cccc(-c2cccc(CN(C(=O)Nc3ccccc3)C3CCN(Cc4ccccc4)CC3)c2)c1.O=C(O)C(F)(F)F` had an Inhibition of 89%.

Compound `COC(=O)c1ccc(CC(C)NCC(O)c2cccc(Cl)c2Cl)cc1.Cl` (stereo unspecified) registered an Inhibition of 98%.

In turn, `CCCCCC(C)C(C)c1cc(O)c2c3c(c(=O)oc2c1)CN(Cc1ccccc1)CC3.Cl` (stereo unspecified) came in with an Inhibition of 47%.

For `Cc1c(C)c2c(c(C)c1O)CC[C@@](C)(C(=O)NC1CCC(CN3CCC(c4c[nH]c5ccccc45)CC3)CC1)O2` (stereo partly specified), the Inhibition came to 57%.

As for `CCCC(=O)c1c(O)c2ccccc2oc1=O`, the Inhibition came to 1%.

`O=C(/C=C/c1ccc2ccccc2c1)NC1CCC(CN2CCC(c3c[nH]c4ccccc34)CC2)CC1` (stereo unspecified) had an Inhibition of 88%.

`CCCCCCCc1cc(O)c2c(c1)OC(C)(C)c1ccncc1-2.Cl`: the Inhibition is 52%.

The compound `Cc1csc(NC2=NCCN2)n1.Cl` displayed an Inhibition of 1%.

Turning to `CC(Cc1ccc(S(=O)(=O)N(C(C)C)C(C)C)cc1)NCC(O)c1cccc(C(F)(F)F)c1.Cl` (stereo unspecified), the Inhibition is 93%.

`CCCCCCC(C)(C)c1cc(O)c2c3c(c(=O)oc2c1)CCN(Cc1ccccc1)C3.Cl`: the Inhibition is on record as 99%.

`Cc1ccc(-n2nc(C)c3c2NC(=O)CSC3c2ccsc2)cc1` (stereo unspecified) showed an Inhibition of 11%.

On to `CN(C)CCc1c[nH]c2ccc(C(=O)Nc3ccc(-c4ccncc4)cc3)cc12.O=C(O)CCC(=O)O`, for which the Inhibition is given as 46%.

In turn, `COC(C(=O)OCCC1CCCN1C)(c1ccccc1)C1CCCCC1` (stereo unspecified) came in with an Inhibition of 5%.

Regarding `CC(NC(C)(C)C)C(O)c1ccc(Cl)c(C(F)(F)F)c1.Cl` (stereo unspecified), the Inhibition was 97%.

In the case of `O=C(Nc1ccc(Oc2ccccc2)cc1)NC1CCC(CN2CCC(c3c[nH]c4ccccc34)CC2)CC1` (stereo unspecified), the Inhibition turned out to be 97%.

Take `O=C(/C=C/c1cccc(F)c1)NC1CCC(CN2CCC(c3c[nH]c4ccccc34)CC2)CC1` (stereo unspecified): the Inhibition was 28% and 31%.

`CC(C)CNCc1cccc(-c2ccc(CN(C(=O)NC3CCCCC3)C3CCN(Cc4ccccc4)CC3)cc2)c1.O=C(O)C(F)(F)F` had an Inhibition of 51%.

For `CNC(=O)c1ccc2[nH]cc(C3CCN(CC4CCC(NC(=O)/C=C/c5ccccc5Cl)CC4)CC3)c2c1` (stereo unspecified), the Inhibition is reported as 19%.

As to `CCCc1c(C(=O)NC2CCC(CN3CCC(c4c[nH]c5ccccc45)CC3)CC2)cnn1-c1ccccc1` (stereo unspecified), the Inhibition is 7%.

Regarding `COC(=O)c1sccc1NC(=S)NC1CCC(CN2CCC(c3c[nH]c4ccccc34)CC2)CC1` (stereo unspecified), the Inhibition was 49% and 54%.

Take `CNCCN(C)C(=O)Oc1c(Cl)c(C)nc(C)c1-c1ccc(Oc2ccc(OC(F)(F)F)cc2)cc1.Cl`: the Inhibition came out at 96%.

For `O=C(NC1CCC(CN2CCC(c3c[nH]c4ccccc34)CC2)CC1)c1cc(-c2ccccc2)c(C(F)(F)F)s1` (stereo unspecified), the Inhibition is on record as 100%.

`CC(Cc1ccc(NC(=O)[C@@H](C)NCCc2cccc(Cl)c2)cc1)NCCc1cccc(Cl)c1.Cl` (stereo partly specified) came in with an Inhibition of 54%.

With `Cc1cc(O)cc2c(C3CCN(CC4CCN(C(=O)/C=C/c5ccc(Cl)c(Cl)c5)CC4)CC3)c[nH]c12`, the Inhibition worked out at 100%.

As for `Clc1ccc2nccc(N3CCC(CN4CCC(c5c[nH]c6ccccc56)CC4)CC3)c2c1.O=C(O)C(F)(F)F`, the Inhibition is given as 81%.

`C/C=C1/CN2CC[C@H]1C[C@H]2[C@H](O)c1ccnc2ccc(OC)cc12` registered an Inhibition of 45%.

The compound `CCCCCC(C)C(C)c1cc(O)c2c(c1)OC1(C(C)C)CC(O)C(C)C2C1` (stereo unspecified) gave an Inhibition of 87%.

For the compound `CC(C)CNCc1ccc(-c2cccc(CN(C(=O)Nc3ccccc3)C3CCN(Cc4ccccc4)CC3)c2)cc1.O=C(O)C(F)(F)F`, the Inhibition is 95%.

`O=C(/C=C/c1ccc(Cl)c(Cl)c1)NC1CCC(N2CCC(c3c[nH]c4ccccc34)CC2)CC1` (stereo unspecified) gave an Inhibition of 69%.

On to `O=C(/C=C/c1ccc(Cl)c(Cl)c1)Nc1cccc(CN2CCC(c3c[nH]c4ccc(O)cc34)CC2)c1`, for which the Inhibition was determined as 90%.
